# Records with an inconclusive call do not appear. The source made the active and inactive calls. The calls were made as follows, unless noted: active = hit-call score of the fitted dose curve at least 0.9, where 1 is the maximum; inconclusive = response in the unintended direction; inactive = score below 0.9.
# How the values were obtained:
# [1] = target: Cellular tumor antigen p53 (Homo sapiens) (UniProt P04637); experiment: TOX21_p53_BLA_p2_ratio: Tox21 HCT-116 p53 Agonism Beta-lactamase Assay, Ratio, Phase 2 (AID 2283592)
# Method in brief: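 Plated HCT116 p53-bla cells (4000/well) received compound after 5 h, then 16 h at 37C/5% CO2. CCF4-AM added, 2 h RT. Ratio of 460 to 530 nm emission taken as the p53 reporter signal.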
# [2] = target: Cellular tumor antigen p53 (Homo sapiens) (UniProt P04637); experiment: TOX21_p53_BLA_p3_ratio: Tox21 HCT-116 p53 Agonism Beta-lactamase Assay, Ratio, Phase 3 (AID 2283596)
# Method in brief: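 Cells were seeded at 4000/well, rested 5 h at 37C, then dosed with DMSO compound solutions (217-fold dilution) for 16 h. CCF4-AM substrate was loaded for 2 h at room temperature, and the 460/530 nm emission ratio was fitted for gain of signal versus DMSO.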
# [3] = TOX21_p53_BLA_p4_viability: Viability Assessment in the Tox21 HCT-116 p53 Agonism Beta-lactamase Assay, Phase 4 (AID 2283597);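 also: hits lower the luminescence signal meaning cytotoxicity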
# Method in brief: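 Readout: ATP luminescence (CellTiter-Glo), measured 30 min after reagent addition at RT. The reagent followed a 2 h CCF4-AM incubation, and the cells had been exposed to compound for 16 h at 37C.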
# [4] = target: Cellular tumor antigen p53 (Homo sapiens) (UniProt P04637); experiment: TOX21_p53_BLA_p5_ratio: Tox21 HCT-116 p53 Agonism Beta-lactamase Assay, Ratio, Phase 5 (AID 2283599)
# Method in brief: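 HCT-116 cells carrying a p53-inducible beta-lactamase reporter were seeded at 4000 cells/well and dosed after 5 h with compound in DMSO (217-fold dilution). After 16 h at 37C, CCF4-AM substrate was added for 2 h, and the 460/530 nm emission ratio was scored as gain-of-signal versus DMSO.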
# [5] = target: Cellular tumor antigen p53 (Homo sapiens) (UniProt P04637); experiment: TOX21_p53_BLA_p4_ratio: Tox21 HCT-116 p53 Agonism Beta-lactamase Assay, Ratio, Phase 4 (AID 2283601)
# Method in brief: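 HCT116 cells carrying an inducible beta-lactamase reporter were plated at 4000 cells/well, rested 5 h, then exposed to compounds in DMSO (217-fold dilution) for 16 h at 37C. CCF4-AM substrate was loaded 2 h at room temperature; 460/530 nm emission ratio scored gain-of-signal versus DMSO.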
# [6] = target: Retinoic acid receptor RXR-alpha (Homo sapiens) (UniProt P19793); experiment: TOX21_TR_RXR_BLA_Agonist_Followup_ratio: Tox21 Thyroid Hormone Receptor beta Retinoid X Receptor alpha (RXRa) Agonism Beta-lactamase (BLA) Follow-Up Assay, Ratio (AID 2283968)
# Method in brief: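 Agonist mode: compounds given to RXRa-bla HEK293T cells at 11 concentrations, triplicate, 16 h at 37C/5% CO2. Readout is the 460:530 nm blue/green ratio after 2 h substrate loading at room temperature; DMSO baseline, 9-cis retinoic acid control.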
# [7] = TOX21_TR_RXR_BLA_Agonist_Followup_viability: Viability Assessment in the Tox21 Thyroid Hormone Receptor beta Retinoid X Receptor alpha (RXRa) Agonism Beta-lactamase (BLA) Follow-Up Assay (AID 2283970)
# Method in brief: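 CellTiter-Glo ATP luciferase read-out of cell viability, multiplexed with the beta-lactamase reporter run. RXRa-bla HEK293T cells in charcoal-stripped serum medium were exposed 16 h at 37C; data fitted both directions relative to DMSO.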
# [8] = TOX21_p53_BLA_p5_viability: Viability Assessment in the Tox21 HCT-116 p53 Agonism Beta-lactamase Assay, Phase 5 (AID 2283600)
# Method in brief: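 Workflow: seed 4000 cells per well, wait 5 h, add compounds (DMSO, 217-fold dilution), incubate 16 h, load CCF4-AM 2 h, add CellTiter-Glo, read luminescence after 30 min.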
# [9] = TOX21_p53_BLA_p3_viability: Viability Assessment in the Tox21 HCT-116 p53 Agonism Beta-lactamase Assay, Phase 3 (AID 2283593);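 also: cells exposed to compound for 16 h before reading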
# Method in brief: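 HCT-116 cells (4000/well) rested 5 h at 37C, then got DMSO compounds by pin tool (217-fold dilution) for 16 h at 37C, 5% CO2. After the bla read, CellTiter-Glo was added and luminescence read at 30 min, room temperature.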
# [10] = CCTE_Harrill_HTTr_Viability_MCF7: CCTE's 6-hour Cell Viability Assessment for the High-Throughput Transcriptomics (HTTr) Platform, in MCF-7 cells cultured in DMEM + 10% fetal bovine serum, Harrill Lab (AID 2284010; active = hit-call score of the fitted dose curve at least 0.9, where 1 is the maximum; inactive = score below 0.9)
# Method in brief: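 Propidium iodide exclusion, imaged by high-content analysis, gauged viability after a six-hour exposure across eight concentrations. Cells were MCF-7 grown in DMEM with 10% fetal bovine serum; fits run in both directions against DMSO.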
# [11] = CCTE_Harrill_HTTr_Apoptosis_MCF7: CCTE's 6-hour Apoptosis Assessment for the High-Throughput Transcriptomics (HTTr) Platform, in MCF-7 cells cultured in DMEM + 10% fetal bovine serum, Harrill Lab (AID 2284011; active = hit-call score of the fitted dose curve at least 0.9, where 1 is the maximum; inactive = score below 0.9)
# Method in brief: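 MCF-7 (DMEM + 10% FBS), 384-well; 8-pt dilution series, 6 h chemical exposure; caspase-3/7 activation via CellEvent Caspase 3/7 Green, HCI; bidirectional fit vs DMSO.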
# [12] = CCTE_Harrill_HTTr_CellCount_MCF7: CCTE's Cell Proliferation Assessment for the High-Throughput Transcriptomics (HTTr) Platform, Harrill Lab (AID 2284012);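 also: cells exposed to compound for six hours; intended direction is loss of nuclei count meaning fewer cells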
# Method in brief: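 Cell count from high-content imaging of Hoechst-labeled nuclei serves as viability/growth readout. Chemicals were applied to MCF-7 cells in eight concentrations for six hours, with fitting in both directions relative to DMSO.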
# [13] = UKN5_HCS_SBAD2_neurite_outgrowth: University of Konstanz (UKN) Leist Lab Neurite Outgrowth Assay in human iPSC-derived immature Dorsal Root Ganglia Neurons (UKN5) (AID 2284070; active = hit-call score of the fitted dose curve at least 0.9, where 1 is the maximum; inactive = score below 0.9); conditions: actives raise or lower the signal
# Method in brief: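 Neurite area from calcein-AM high-content images after 24 h exposure (staining included), with H-33342 for viability, fitted both directions against DMSO. Cells: thawed immature SBAD2 peripheral neurons, 100.000 cells/cm2, with CHIR99021, SU5402, DAPT; dosing 1 h after seeding.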
# [14] = UKN4_HCS_LUHMES_neurite_outgrowth: University of Konstanz (UKN) Leist Lab Neurite Outgrowth Assay in human LUHMES cells (UKN4) (AID 2284206; active = hit-call score of the fitted dose curve at least 0.9, where 1 is the maximum; inactive = score below 0.9); conditions: actives raise or lower the signal
# Method in brief: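 After 24 h compound treatment beginning shortly after replating of 2-day-differentiated LUHMES cells, calcein-AM and H-33342 live staining allowed high-content imaging of neurite area and viability. Fitted bidirectionally against DMSO.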
# [15] = UKN4_HCS_LUHMES_cell_viability: Viability Assessment in the University of Konstanz (UKN) Leist Lab Neurite Outgrowth Assay in human LUHMES cells (UKN4) (AID 2284232; active = hit-call score of the fitted dose curve at least 0.9, where 1 is the maximum; inactive = score below 0.9)
# Method in brief: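 Viability was read by high-content imaging of calcein-AM/H-33342-stained cells after 24 h toxicant exposure, staining included. Cells: human LUHMES on day 2 of dopaminergic differentiation, dosed shortly after attachment; DMSO baseline, bidirectional curve fitting.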
# [16] = UKN2_HCS_IMR90_cell_viability: Viability Assessment in the University of Konstanz (UKN) Leist Lab Neural Crest Cell Migration Assay in human induced IMR90 Pluripotent Stem Cells (UKN2) (AID 2284233; active = hit-call score of the fitted dose curve at least 0.9, where 1 is the maximum; inactive = score below 0.9;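 also: viability of neural crest cells differentiated from IMR90 iPSC measured by calcein-AM fluorescence imaging; cells exposed to compound for 24 h after a 24 h migration phase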)
# Method in brief: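 cMINC format, iPSC-derived neural crest (IMR90); 24 h migration (EGF/FGF, N2-S), then 24 h toxicant. Calcein-AM/H-33342 stain 30 min; fluorescence intensity by HCS; DMSO-normalised, bidirectional fitting.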
# Sequence of Cellular tumor antigen p53 (Homo sapiens) (P04637 whole entry, looked up): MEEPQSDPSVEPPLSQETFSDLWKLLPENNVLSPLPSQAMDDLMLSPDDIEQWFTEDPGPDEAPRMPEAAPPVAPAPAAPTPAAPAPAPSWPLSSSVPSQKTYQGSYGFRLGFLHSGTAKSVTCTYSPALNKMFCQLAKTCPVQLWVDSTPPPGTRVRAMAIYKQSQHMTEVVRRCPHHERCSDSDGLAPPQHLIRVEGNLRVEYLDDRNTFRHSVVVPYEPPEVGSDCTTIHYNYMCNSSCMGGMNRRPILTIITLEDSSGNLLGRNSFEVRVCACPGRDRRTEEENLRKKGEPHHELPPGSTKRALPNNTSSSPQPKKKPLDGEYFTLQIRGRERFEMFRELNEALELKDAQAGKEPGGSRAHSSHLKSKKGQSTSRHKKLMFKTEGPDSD
# Sequence of Retinoic acid receptor RXR-alpha (Homo sapiens) (P19793 whole entry, looked up): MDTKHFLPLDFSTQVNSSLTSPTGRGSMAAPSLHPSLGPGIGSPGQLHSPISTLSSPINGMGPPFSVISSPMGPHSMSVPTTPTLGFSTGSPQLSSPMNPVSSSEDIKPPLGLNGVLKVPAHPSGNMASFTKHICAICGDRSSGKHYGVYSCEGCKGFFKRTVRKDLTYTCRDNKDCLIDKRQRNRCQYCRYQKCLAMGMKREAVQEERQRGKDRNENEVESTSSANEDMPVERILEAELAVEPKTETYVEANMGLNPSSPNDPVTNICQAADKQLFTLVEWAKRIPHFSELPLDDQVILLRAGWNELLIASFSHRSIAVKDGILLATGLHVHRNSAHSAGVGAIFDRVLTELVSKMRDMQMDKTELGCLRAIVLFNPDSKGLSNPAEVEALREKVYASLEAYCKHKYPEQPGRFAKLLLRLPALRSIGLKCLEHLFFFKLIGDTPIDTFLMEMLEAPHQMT
structure (smiles),measurement,setting,value
N[C@@H](Cc1ccc(Oc2cc(I)c(O)c(I)c2)c(I)c1)C(=O)O,outcome,[1],inactive
same,outcome,[2],inactive
same,outcome,[3],inactive
same,outcome,[4],inactive
same,outcome,[5],inactive
same,outcome,[6],inactive
same,outcome,[7],inactive
CN1CCCC(=C(c2cccs2)c2cccs2)C1,outcome,[1],inactive
same,outcome,[2],inactive
O=C1NCN(c2ccccc2)C12CCN(CCCOc1ccc(F)cc1)CC2,outcome,[1],inactive
same,outcome,[2],inactive
same,outcome,[3],inactive
same,outcome,[8],inactive
same,outcome,[5],inactive
O=C(N[C@H]1N=C(c2ccccc2F)c2cccc3c2N(CC3)C1=O)c1cc2ccccc2[nH]1,outcome,[1],inactive
same,outcome,[2],inactive
same,outcome,[4],inactive
N#C/C=C/C#N,outcome,[1],inactive
same,AC50,[2],93.4 µM (active)
same,outcome,[4],inactive
[O-][Br+2]([O-])O,outcome,[1],inactive
same,outcome,[2],inactive
same,outcome,[3],inactive
[Cl][Sn]([Cl])([Cl])[Cl],outcome,[1],inactive
same,outcome,[2],inactive
same,outcome,[3],inactive
same,outcome,[4],inactive
same,outcome,[8],inactive
same,outcome,[5],inactive
Oc1cccc(Cl)c1Cl,outcome,[1],inactive
same,outcome,[2],inactive
same,outcome,[3],inactive
same,outcome,[4],inactive
same,outcome,[8],inactive
same,outcome,[5],inactive
NC1=NC(=O)N2CC12 (stereo not drawn),outcome,[1],inactive
same,outcome,[2],inactive
same,outcome,[3],inactive
same,outcome,[4],inactive
same,outcome,[5],inactive
C[C@]12CC[C@H]3[C@@H](CCC4=C(O)C(=O)CC[C@@H]43)[C@@H]1CC[C@@H]2OC(=O)CCC1CCCC1,outcome,[1],inactive
same,outcome,[2],inactive
same,outcome,[3],inactive
same,outcome,[5],inactive
C[C@H]1CNCCc2ccc(Cl)cc21,outcome,[1],inactive
same,outcome,[2],inactive
same,outcome,[3],inactive
same,outcome,[5],inactive
Cc1cnc[nH]1,outcome,[1],inactive
same,outcome,[9],inactive
same,outcome,[8],inactive
same,outcome,[5],inactive
Cn1c(CCCC(=O)O)nc2cc(N(CCCl)CCCl)ccc21,AC50,[1],27.1 µM (active)
same,AC50,[2],31.3 µM (active)
same,outcome,[3],inactive
same,AC50,[5],32.4 µM (active)
Oc1ccc2c3c1O[C@H]1[C@@H](O)C=C[C@H]4[C@@H](C2)NCC[C@@]341,outcome,[1],inactive
same,outcome,[2],inactive
same,outcome,[3],inactive
same,outcome,[4],inactive
same,outcome,[5],inactive
Cc1ccc2c(c1)[C@]13CCCC[C@@H]1[C@H](C2)N(C)CC3,outcome,[1],inactive
same,outcome,[9],inactive
same,outcome,[5],inactive
Cc1ccc2cc(C)ccc2c1,outcome,[1],inactive
same,outcome,[2],inactive
same,outcome,[4],inactive
same,outcome,[8],inactive
same,outcome,[5],inactive
same,outcome,[10],inactive
same,outcome,[11],inactive
same,outcome,[12],inactive
CN1CCc2cc3c(cc2C1O)OCO3 (stereo not drawn),AC50,[1],46.3 µM (active)
same,AC50,[2],61.2 µM (active)
same,AC50,[4],46.3 µM (active)
same,outcome,[8],inactive
same,AC50,[5],46.3 µM (active)
c1csc(C2(N3CCCCC3)CCCCC2)c1,outcome,[1],inactive
same,outcome,[2],inactive
same,outcome,[4],inactive
same,outcome,[5],inactive
Cc1cccc(C#N)c1,outcome,[1],inactive
same,outcome,[2],inactive
same,outcome,[4],inactive
same,outcome,[8],inactive
same,outcome,[5],inactive
CCC(Cl)[N+](=O)[O-] (stereo not drawn),outcome,[1],inactive
same,outcome,[2],inactive
same,outcome,[4],inactive
same,outcome,[8],inactive
same,outcome,[5],inactive
CNC(C)Cc1ccc2c(c1)OCO2 (stereo not drawn),outcome,[1],inactive
same,outcome,[2],inactive
same,outcome,[4],inactive
same,outcome,[13],inactive
same,outcome,[14],inactive
same,outcome,[15],inactive
same,outcome,[16],inactive
COc1ccc(C(CN(C)C)C2(O)CCCCC2)cc1 (stereo not drawn),outcome,[1],inactive
same,outcome,[2],inactive
same,outcome,[4],inactive
same,outcome,[8],inactive
same,outcome,[5],inactive
CN1c2ccccc2C(NCCCCCCC(=O)O)c2ccc(Cl)cc2S1(=O)=O (stereo not drawn),outcome,[1],inactive
same,outcome,[2],inactive
same,outcome,[4],inactive
same,outcome,[5],inactive
S=C=Nc1ccccc1,outcome,[1],inactive
same,outcome,[2],inactive
same,outcome,[8],inactive
Cc1ccc(Cl)c(O)c1,outcome,[1],inactive
same,outcome,[2],inactive
same,outcome,[4],inactive
same,outcome,[8],inactive
same,outcome,[5],inactive
COc1ccc(C(=O)c2c(C)n(CCN3CCOCC3)c3ccccc23)cc1,outcome,[1],inactive
same,outcome,[2],inactive
same,outcome,[4],inactive
same,outcome,[5],inactive
CCC(N)Cc1c[nH]c2ccccc12 (stereo not drawn),outcome,[1],inactive
same,outcome,[2],inactive
same,outcome,[4],inactive
same,outcome,[5],inactive
COc1c(C(C)(C)C)cc([N+](=O)[O-])c(C)c1[N+](=O)[O-],outcome,[1],inactive
same,outcome,[2],inactive
same,outcome,[8],inactive
same,outcome,[5],inactive
Cc1ccc2ccccc2c1,outcome,[1],inactive
same,outcome,[2],inactive
same,outcome,[4],inactive
same,outcome,[5],inactive
NCC1(CC(=O)O)CCCCC1,outcome,[1],inactive
same,outcome,[2],inactive
same,outcome,[4],inactive
same,outcome,[5],inactive
CCCCCCCCn1cc[n+](C)c1,AC50,[1],9.49 µM (active) [middle of 4 runs]
same,AC50,[2],14.7 µM (active) [middle of 4 runs]
same,outcome,[4],inactive
same,outcome,[5],inactive
CCCC[N+]1(C)CCCC1 (tested in a mixture with another compound),outcome,[1],inactive
same,outcome,[2],inactive
same,outcome,[4],inactive
same,AC50,[5],86.9 µM (active)
